Measured values reported in the supplement of paper PMC7595190.
Values without a mark were called inactive.

Tests used:
Test in all cases: CellTox Green cytotoxicity fluorescence relative to DMSO vehicle (fold of vehicle RFU); higher = more cell death (loss of membrane integrity), active = 2 or more
[1] = tested on: CMK
Method in brief: (§1)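 Three cell lines, MV4-11, CMK and Kasumi-1, were seeded at 4.0 × 10^4 cells per well into 96-well black optical-bottom plates containing CellTox Green reagent from the start. Compounds from the Selleckchem apoptosis library were diluted in DMSO, added one at a time at final 0.01, 0.1 or 1 µM with 0.1% DMSO as vehicle, and incubated at 37 °C in 5% CO2. Readings at 24, 48 and 72 h used excitation at 485 nm and emission at 520 nm. Values give cytotoxicity, taken as loss of membrane integrity, as fluorescence in fold of the DMSO vehicle.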

[2] = tested on: Kasumi-1
Method in brief: as §1

[3] = tested on: MV4-11
Method in brief: as §1

| Compound | CellTox Green cytotoxicity fluorescence ([1]; 0.01 µM, 24 h) | CellTox Green cytotoxicity fluorescence ([1]; 0.01 µM, 48 h) | CellTox Green cytotoxicity fluorescence ([1]; 0.01 µM, 72 h) | CellTox Green cytotoxicity fluorescence ([1]; 0.1 µM, 24 h) | CellTox Green cytotoxicity fluorescence ([1]; 0.1 µM, 48 h) | CellTox Green cytotoxicity fluorescence ([1]; 0.1 µM, 72 h) | CellTox Green cytotoxicity fluorescence ([1]; 1 µM, 24 h) | CellTox Green cytotoxicity fluorescence ([1]; 1 µM, 48 h) | CellTox Green cytotoxicity fluorescence ([1]; 1 µM, 72 h) | CellTox Green cytotoxicity fluorescence ([2]; 0.01 µM, 24 h) | CellTox Green cytotoxicity fluorescence ([2]; 0.01 µM, 48 h) | CellTox Green cytotoxicity fluorescence ([2]; 0.01 µM, 72 h) | CellTox Green cytotoxicity fluorescence ([2]; 0.1 µM, 24 h) | CellTox Green cytotoxicity fluorescence ([2]; 0.1 µM, 48 h) | CellTox Green cytotoxicity fluorescence ([2]; 0.1 µM, 72 h) | CellTox Green cytotoxicity fluorescence ([2]; 1 µM, 24 h) | CellTox Green cytotoxicity fluorescence ([2]; 1 µM, 48 h) | CellTox Green cytotoxicity fluorescence ([2]; 1 µM, 72 h) | CellTox Green cytotoxicity fluorescence ([3]; 0.01 µM, 24 h) | CellTox Green cytotoxicity fluorescence ([3]; 0.01 µM, 48 h) | CellTox Green cytotoxicity fluorescence ([3]; 0.01 µM, 72 h) | CellTox Green cytotoxicity fluorescence ([3]; 0.1 µM, 24 h) | CellTox Green cytotoxicity fluorescence ([3]; 0.1 µM, 48 h) | CellTox Green cytotoxicity fluorescence ([3]; 0.1 µM, 72 h) | CellTox Green cytotoxicity fluorescence ([3]; 1 µM, 24 h) | CellTox Green cytotoxicity fluorescence ([3]; 1 µM, 48 h) | CellTox Green cytotoxicity fluorescence ([3]; 1 µM, 72 h) |
| --- | --- | --- | --- | --- | --- | --- | --- | --- | --- | --- | --- | --- | --- | --- | --- | --- | --- | --- | --- | --- | --- | --- | --- | --- | --- | --- | --- |
| C=CC(=O)N1CCN(C(=O)CNc2cc(I)c(Cl)cc2O)CC1 [K-Ras(G12C) inhibitor 12] | 1.01 | 0.986 | 0.963 | 0.999 | 0.997 | 0.992 | 0.992 | 1 | 1.02 | 0.989 | 1.01 | 1 | 1.01 | 0.982 | 0.979 | 0.995 | 0.964 | 0.958 | 0.959 | 0.976 | 0.971 | 0.991 | 0.991 | 1.01 | 0.993 | 0.996 | 1.03 |
| CC[C@H](NC(=O)[C@H](C)NC)C(=O)N1C[C@@H](O)C[C@H]1Cc1c(-c2[nH]c3cc(F)ccc3c2C[C@@H]2C[C@H](O)CN2C(=O)[C@H](CC)NC(=O)[C@H](C)NC)[nH]c2cc(F)ccc12 [Birinapant] | 0.985 | 0.974 | 0.988 | 0.998 | 0.996 | 1 | 0.983 | 1.03 | 0.952 | 0.993 | 1.03 | 1.05 | 1.02 | 1.1 | 1.2 | 1.04 | 1.26 | 1.5 | 0.987 | 0.989 | 1 | 0.988 | 1.04 | 1.08 | 1.03 | 1.2 | 1.32 |
| Cn1cc(-c2ccc3c(c2)CCN3C(=O)Cc2cccc(C(F)(F)F)c2)c2c(N)ncnc21 | 0.971 | 0.966 | 0.935 | 0.981 | 0.987 | 0.978 | 0.972 | 1.01 | 0.913 | 1.07 | 1.03 | 1.02 | 1.01 | 1.05 | 1.07 | 0.955 | 1.02 | 1.08 | 0.987 | 0.984 | 0.979 | 0.986 | 0.981 | 0.977 | 1.05 | 1.34 | 1.77 |
| O=C(O)CSc1cc(NS(=O)(=O)c2ccc(Br)cc2)c2ccccc2c1O | 0.973 | 0.966 | 0.955 | 0.961 | 0.961 | 0.969 | 0.984 | 1.03 | 1.03 | 1.05 | 0.997 | 1.01 | 0.985 | 0.972 | 0.997 | 0.98 | 1.03 | 1.08 | 0.99 | 0.983 | 0.99 | 0.988 | 0.985 | 0.989 | 0.983 | 0.997 | 1.03 |
| COc1ccc(CCNCc2ccc(OCc3ccc(Cl)nc3)c(OC)c2)cc1OC | 0.968 | 0.978 | 0.979 | 0.96 | 0.955 | 0.961 | 0.94 | 0.968 | 0.996 | 0.943 | 0.942 | 0.931 | 0.953 | 0.936 | 0.949 | 0.975 | 0.987 | 0.979 | 0.971 | 0.978 | 0.996 | 0.949 | 0.961 | 0.967 | 0.953 | 0.949 | 0.945 |
| CNC(=O)c1ccc(Nc2ncc(C(F)(F)F)c(NCc3nccnc3N(C)S(C)(=O)=O)n2)cc1 [Defactinib] | 0.942 | 0.942 | 0.941 | 0.923 | 0.931 | 0.915 | 0.945 | 1.01 | 0.889 | 0.961 | 0.964 | 0.942 | 0.955 | 0.958 | 0.956 | 0.931 | 0.985 | 0.991 | 0.944 | 0.943 | 0.952 | 0.955 | 0.991 | 1.01 | 1 | 1.12 | 1.29 |
| O=C1NC(=NCc2cccs2)S/C1=C\c1ccc2ncccc2c1 | 1.02 | 1.04 | 1.07 | 0.996 | 1 | 0.991 | 1.03 | 1.09 | 1.08 | 0.99 | 0.991 | 0.96 | 1.01 | 1.04 | 1 | 1.02 | 1.01 | 1.01 | 0.976 | 0.968 | 0.981 | 0.997 | 0.979 | 0.955 | 1.05 | 1.12 | 1.15 |
| N#Cc1ccc(-c2c(-c3ncn[nH]3)sc(N3CCOCC3)c2C#N)c(F)c1 | 0.974 | 0.999 | 1.04 | 0.969 | 0.994 | 0.919 | 1.03 | 1.13 | 0.932 | 0.959 | 0.958 | 0.957 | 0.991 | 1.05 | 1.05 | 0.985 | 1.3 | 1.41 | 0.973 | 0.967 | 0.969 | 0.972 | 0.993 | 0.991 | 1.01 | 1.13 | 1.13 |
| CN1CCN(Cc2ccc(Nc3ncc(Cl)c(Nc4ccccc4S(=O)(=O)N(C)C)n3)cc2)CC1 | 0.958 | 0.972 | 0.913 | 1.07 | 1.56 | 1.32 | 2.06 (active) | 2.42 (active) | 1.62 | 0.957 | 0.97 | 0.961 | 0.997 | 1.34 | 1.49 | 1.47 | 1.66 | 1.72 | 0.95 | 0.961 | 0.975 | 1.14 | 1.93 | 2.27 (active) | 1.42 | 2.4 (active) | 2.55 (active) |
| CC(C)(C)C[C@@H]1N[C@@H](C(=O)N[C@H]2CC[C@H](O)CC2)[C@H](c2cccc(Cl)c2F)[C@]12C(=O)Nc1cc(Cl)ccc12 | 0.996 | 1.03 | 1.05 | 0.963 | 0.971 | 0.947 | 1.02 | 1.04 | 1.01 | 1 | 0.996 | 1.03 | 0.991 | 0.994 | 1 | 0.906 | 1.02 | 1.04 | 1.04 | 1.03 | 1.05 | 0.993 | 1.11 | 1.22 | 1.26 | 2.25 (active) | 2.49 (active) |
| Fc1ccc(CNc2ncnc3ccc(F)cc23)cc1 [Spautin-1] | 0.96 | 1.08 | 1.16 | 0.971 | 0.943 | 0.916 | 0.983 | 0.967 | 0.917 | 1.03 | 1.04 | 0.987 | 1 | 1 | 0.997 | 1.04 | 1.01 | 1.01 | 0.982 | 0.965 | 0.962 | 0.962 | 0.942 | 0.936 | 1.03 | 1.02 | 1.02 |
